# FAS TE block – FAS thioesterase domain inhibitors, primary screen, biochemical, fluorescence intensity, uHTS. Fatty acid synthase (Homo sapiens), P49327. recombinant FAS-TE, OMFH fluorogenic substrate, fluorescence endpoint. inhibition, % at 15 µM. hit rate 0.67% among 360,000. AID 602261, 2012;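 active = compounds whose normalised, plate-corrected inhibition of enzyme fluorescence in the single-dose primary screen is 50% or more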;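 also: 0% = DMSO with enzyme and 100% = substrate without enzyme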
# MPTP inh – mitochondrial permeability transition pore inhibitors, primary screen, biochemical, isolated mouse mitochondria, absorbance; Ca2+ swelling absorbance, 30 min; hit rate 1.4% among 360,000; inhibition, % at 10 µM;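 active = inhibition of 50% or more, scaled per plate between neutral and stimulator controls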;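 also: 0% = DMSO wells given calcium and 100% = 1 mM EGTA wells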
# rCAG RNA binder – binders of r(CAG) RNA repeats, primary screen, biochemical, fluorescence; r(CAG) RNA repeat, TO-PRO-1 dye displacement fluorescence; inhibition, % at 3 µM; hit rate 1.3% among 370,000; AID 651821, 2012;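 active = inhibition above the plate cutoff, the mean of all test compounds on that plate plus 3 SD, cut at about 35% in these data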;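 also: 0% = DMSO alone and 100% = 100 µM mitoxantrone as full dye displacement; higher means more dye released from RNA so lower well fluorescence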
# NR3A LBD binder – binders of NR3A ligand-binding domain, primary screen, biophysical, differential scanning fluorimetry, uHTS; Glutamate receptor ionotropic, NMDA 3A (GRIN3A) ligand-binding domain; NR3A LBD differential scanning fluorimetry, Tm shift; 0% = protein alone, 100% = glycine-bound protein; Tm shift relative to glycine control, % at 25 µM; hit rate 2.5% among 340,000; AID 1259313, 2017;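 active = melting temperature shift of at least 10% of the positive control shift, at one fixed dose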
# Myeloid diff MLP – induction of myeloid progenitor differentiation, primary screen, cell-based, flow cytometry, MLPCN library; hit rate 1% among 360,000; ER-HoxA9 myeloid progenitors, lysozyme-GFP differentiation; calls only at 10 µM;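 active = normalized GFP-positive differentiation at or above the plate's own cutoff, the solvent-only control mean plus 3 SD; inconclusive = no clear call, values can overlap the other calls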;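 also: cells exposed to compound for four days before flow analysis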
# rCAG binder conf – small molecules binding CAG repeat RNA – biochemical, fluorescence, confirmation; shares compounds with rCAG RNA binder; r(CAG) RNA repeat, TO-PRO-1 dye displacement fluorescence; inhibition, % at 3 µM; hit rate 70% among 4,300; AID 652065, 2013;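 active = inhibition above a per-plate cutoff, the mean inhibition of sample wells plus 3 SD, cut at about 35% in these data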;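 also: loss of TO-PRO-1 fluorescence as compound displaces dye from 1x1 AA loop RNA; 0% = DMSO only wells and 100% = 100 µM mitoxantrone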
# dCAG dye counter – displacement of TO-PRO-1 from CAG DNA duplex, counter-screen for rCAG RNA repeat binder project, biochemical, fluorescence, TO-PRO-1 dye, d(CAG) DNA oligo; hit rate 94% among 4,300; shares compounds with rCAG RNA binder; inhibition, % at 3 µM; d(CAG) DNA oligo TO-PRO-1 dye displacement;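 active = inhibition above its plate's cutoff, the mean test-well inhibition plus 3 SD, cut at about 4.8% in these data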;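 also: 0% = DNA dye mix with DMSO and 100% = 100 µM mitoxantrone; hits displace the dye from DNA and so lower well fluorescence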
# DNA CAG DR – inhibitors of DNA CAG/GTC TO-PRO-1 complex, dose response, counter-screen for rCAG RNA repeat binder project, biochemical, fluorescence, TO-PRO-1 dye. hit rate 20% among 250. IC50, µM. shares compounds with rCAG RNA binder. DNA CAG/GTC duplex TO-PRO-1 dye displacement fluorescence. AID 686960, 2013; in the data active = IC50 below about 10 µM
# An asterisk follows results filed as active; i = inactive; ? = inconclusive; nt = no result shown; + = active, no number. This is a sample that favours compounds with a hit; in the whole collection about 5.7% have one here.
SMILES,FAS TE block,MPTP inh,rCAG RNA binder,NR3A LBD binder,Myeloid diff MLP,rCAG binder conf,dCAG dye counter,others
Oc1c(N=Nc2nn[nH]n2)ccc2ccccc12,15.5,4.8,46.5*,nt,i,61.0*,29.6*,
O=C(O)CSc1cc(C(=O)c2cc(F)ccc2O)cn2c(=O)c3c(-c4ccccc4)csc3nc12,66.4*,13.5,84.6*,4.0,i,90.4*,70.2*,
O=c1[nH]c2ccccc2nc1-c1c[nH]c2ccccc12,5.2,1.0,42.8*,39.0*,nt,16.3,14.2*,
CCNc1ccc([N+](=O)[O-])cc1,-2.2,0.2,-0.9,-0.2,i,nt,nt,
CC[C@@]1(c2cccc(Cl)c2)C(=O)N(C(=O)OC(C)C)N1C(=O)OC(C)C,nt,nt,-1.0,nt,nt,nt,nt,
CC(NC(=O)Nc1ccc(O)cc1)(C(F)(F)F)C(F)(F)F,-5.0,4.1,1.2,-3.7,i,nt,nt,
COc1ccc(OCC(=O)NC(=S)Nc2ccc(S(=O)(=O)Nc3cc(OC)nc(OC)n3)cc2)cc1,-4.8,0.8,52.4*,-9.1,i,52.6*,19.7*,
C/C(=N\NC(=O)c1ccc([N+](=O)[O-])cc1)c1cc2ccccc2oc1=O,2.1,-1.2,10.3,-6.5,i,nt,nt,
Cc1cc(N)n(-c2ccc(Oc3ccccc3)c(S(=O)(=O)O)c2)n1,-5.7,2.9,59.4*,-2.7,i,42.2*,9.7*,
Nc1ccc(C(=O)Nc2nc3ccccc3s2)cc1,-1.6,-1.3,2.0,7.7,i,nt,nt,
CCOC(=O)c1sc2nc3c(SCCC(=O)O)cc(C(=O)c4cc(OC)ccc4O)cn3c(=O)c2c1C,-4.7,13.1,35.2*,-2.1,+,68.4*,39.3*,
CC1(C(=O)NS(=O)(=O)c2cccs2)CCN1C(=O)Cc1ccccc1 (configuration not stated),-7.4,0.4,1.3,nt,i,nt,nt,
NC(=O)c1ccc(-c2ccc(N3C(c4ccsc4)=Cc4ccc(F)cc4C3CC(=O)c3ccco3)cc2)cc1 (configuration not stated),12.1,-0.2,16.2,nt,i,nt,nt,
O=C1CS/C(=C\[N+](=O)[O-])N1c1ccc(OC(F)(F)F)cc1,-7.9,2.1,48.9*,-3.1,i,4.6,1.7,
c1ccc(N/N=C(\Cc2nc3ccccc3[nH]2)c2ccccc2)cc1,20.8,49.7,8.9,-2.2,i,nt,nt,
O=C(O)c1cc([N+](=O)[O-])cc([N+](=O)[O-])c1N1CCN(c2cccc(C(F)(F)F)c2)CC1,0.6,1.1,40.6*,-18.9,i,26.7,5.7*,
Cc1ccc(S(=O)(=O)Nc2cc(-c3ccccc3)nn2C)cc1Cl,0.2,3.0,56.6*,-5.2,i,38.0*,9.9*,
O=C(Nc1ccc(S(=O)(=O)Nc2cnc3ccccc3n2)cc1)c1cc(F)c(F)cc1Cl,-4.9,-2.3,39.7*,-2.8,i,28.0,4.4,
CCCCCOc1ccc(C2C(C(=O)c3ccc(C)o3)=C(O)C(=O)N2c2cc(C)on2)cc1 (configuration not stated),-9.6,17.4,36.2*,-4.1,i,49.5*,15.2*,
Cc1cc(Oc2cccnc2)ccc1NC(=O)CCc1c[nH]c2ccccc12,nt,nt,6.5,nt,nt,nt,nt,
CC1=Nc2ccccc2/C1=C/c1c(N)n2c(S(=O)(=O)CC(C)C)nsc2nc1=O,5.7,15.5,77.9*,16.2*,i,78.3*,46.0*,
COc1ccc2[nH]c3c(NCCCOC(C)C)ncnc3c2c1,1.3,1.4,0.8,nt,i,nt,nt,
CCOC(=O)c1sc(N/N=C/c2cc(Br)c(O)c(OC)c2)nc1C,5.0,2.0,47.5*,14.0*,i,37.8*,16.6*,
CC(C)(C)C(=O)Nc1ccc(C(=O)Nc2cc(NC(=O)c3ccc(NC(=O)C(C)(C)C)cc3)cc(C(=O)O)c2)cc1,-1.4,-0.3,43.7*,-6.2,i,67.1*,30.3*,
O=C(CS(=O)(=O)c1ccccc1)CS(=O)(=O)c1ccccc1,nt,nt,53.2*,nt,nt,2.4,0.6,
SMILES,FAS TE block,MPTP inh,rCAG RNA binder,NR3A LBD binder,Myeloid diff MLP,rCAG binder conf,dCAG dye counter,others
O=c1[nH]c(C2CCCN(S(=O)(=O)c3ccccc3)C2)nc2c1nnn2Cc1ccccc1Br (configuration not stated),15.2,-0.2,6.2,-15.6,i,nt,nt,
COc1ccccc1-n1c(SCC(=O)Nc2cccc3ccccc23)nc(O)cc1=O,-6.9,-0.5,48.2*,-0.8,i,19.9,9.0*,
O=C(C1CCCN(S(=O)(=O)c2ccccc2[N+](=O)[O-])C1)N1CCN(Cc2ccccc2)CC1 (configuration not stated),nt,nt,-0.5,nt,nt,nt,nt,
CN(C)C(=O)CCc1ccc2c3c([nH]c2c1)[C@]1(CCC2CCCC2)[C@@H](C(=O)N2CCOCC2)C[C@H](CC(=O)NCc2cccc(C(F)(F)F)c2)C(=O)N1CC3,21.6,-0.5,4.9,-5.7,i,nt,nt,
O=C(CN1C(=O)S/C(=C\c2cc(Cl)c(O)c(Cl)c2)C1=O)Nc1ccccc1,7.5,2.9,48.2*,11.7*,i,50.3*,16.2*,
CCOc1cc(/C=N/Nc2ccc(S(=O)(=O)Nc3ccccc3C(=O)O)cc2[N+](=O)[O-])cc(Cl)c1O,10.7,14.0,66.7*,nt,i,92.9*,73.5*,
COc1cc(/C=C2\SC(=S)N(C(C(=O)O)c3ccccc3)C2=O)ccc1O (configuration not stated),-4.3,7.5,43.3*,1.8,i,33.0,8.5*,
C/C(=N\NC(=O)c1ccccc1)c1cc2cc([N+](=O)[O-])ccc2oc1=O,5.7,-2.5,49.6*,4.8,i,43.7*,15.3*,
Cc1c(C(C)NC(=O)c2cc(COc3cccc4cnccc34)on2)cnn1C (configuration not stated),0.2,4.6,-6.6,-0.1,i,nt,nt,
C/C(=N\NC(=O)c1c(Cl)c(C)nn1C)c1ccc(NC(=O)c2ccncc2)cc1,-7.3,-1.1,-4.0,-31.1,i,nt,nt,
Nc1[nH]n2c(=O)cc(-c3ccccc3)nc2c1N=Nc1ccc(S(N)(=O)=O)cc1,-4.4,-1.1,44.4*,25.5*,i,21.8,5.5*,
CCN(CC(=O)Nc1ccc(OC)cc1)C(=O)CN1C(=O)NC(C)(c2ccc3ccccc3c2)C1=O (configuration not stated),2.2,-1.9,0.8,-1.2,i,nt,nt,
CC1(C)CC(=O)C(=Cc2cn(-c3ccccc3)nc2-c2ccc(Cl)cc2)C(=O)C1,4.0,-8.5,2.5,-0.6,i,nt,nt,

# Screens as filed in PubChem.
